# The full list was thinned out, with the strongest signals kept by preference.
# Columns and labels:
# Experiment in all cases: glycan array binding signal (z-score within array); higher = stronger binding
# Conditions in all cases: glycan notation: IUPAC condensed, linker removed
# [1] = target: GlcNAc(a1-4)Gal(b1-4)GlcNAc(b1-3)Gal(b1-4)GlcNAc
# In short: (§1)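 The binding signal is a Z-score computed within each array and averaged over linkers. Arrays of the same protein sequence at different concentrations or buffers were also averaged together. Data originate from 3228 arrays in the Consortium for Functional Glycomics database, kept only where the protein sequence was available.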
# [2] = target: GlcNAc(a1-4)Gal(b1-4)GlcNAc(b1-3)Gal(b1-4)GlcNAc(b1-3)Gal(b1-4)GlcNAc
# In short: as §1
# [3] = target: GlcNAc(b1-2)Man(a1-3)[GlcNAc(b1-2)Man(a1-6)]Man(b1-4)GlcNAc(b1-4)GlcNAc
# In short: as §1
# [4] = target: GlcNAc(b1-3)Gal(b1-4)GlcNAc(b1-3)Gal(b1-4)GlcNAc(b1-2)[GlcNAc(b1-3)Gal(b1-4)GlcNAc(b1-3)Gal(b1-4)GlcNAc(b1-6)]Man(a1-6)[GlcNAc(b1-3)Gal(b1-4)GlcNAc(b1-3)Gal(b1-4)GlcNAc(b1-2)Man(a1-3)]Man(b1-4)GlcNAc(b1-4)[Fuc(a1-6)]GlcNAc
# In short: as §1
# [5] = target: GlcNAc(b1-3)Gal(b1-4)GlcNAc(b1-6)[Gal(b1-3)]GalNAc
# In short: as §1
# GlcNAc(b1-4)GlcNAc = target: GlcNAc(b1-4)GlcNAc
# In short: as §1
# [6] = target: GlcNAc(b1-4)GlcNAc(b1-4)GlcNAc
# In short: as §1
# [7] = target: GlcNAc(b1-4)GlcNAc(b1-4)GlcNAc(b1-4)GlcNAc(b1-4)GlcNAc
# In short: as §1
# [8] = target: GlcNAc(b1-4)GlcNAc(b1-4)GlcNAc(b1-4)GlcNAc(b1-4)GlcNAc(b1-4)GlcNAc
# In short: as §1
# [9] = target: Man(a1-2)Man(a1-3)[Man(a1-3)[Man(a1-6)]Man(a1-6)]Man(b1-4)GlcNAc(b1-4)GlcNAc
# In short: as §1
# [10] = target: Neu5Ac(a2-3)Gal(b1-3)GlcNAc(b1-2)Man
# In short: as §1
# [11] = target: Neu5Ac(a2-3)Gal(b1-3)GlcNAc6S
# In short: as §1
# [12] = target: Neu5Ac(a2-3)Gal(b1-4)GlcNAc
# In short: as §1
# [13] = target: Neu5Ac(a2-3)Gal(b1-4)[Fuc(a1-3)]GlcNAc
# In short: as §1
# [14] = target: Neu5Ac(a2-3)Gal6S(b1-4)GlcNAc
# In short: as §1
# [15] = target: Neu5Ac(a2-6)Gal(b1-4)GlcNAc(b1-2)Man(a1-6)[Gal(b1-4)GlcNAc(b1-2)Man(a1-3)]Man(b1-4)GlcNAc(b1-4)GlcNAc
# In short: as §1
# [16] = target: Neu5Ac(a2-6)Gal(b1-4)GlcNAc(b1-3)Gal(b1-4)GlcNAc
# In short: as §1
# [17] = target: Neu5Ac(a2-6)GlcNAc(b1-4)GlcNAc(b1-4)GlcNAc
# In short: as §1
# [18] = target: Neu5Ac9Ac(a2-3)Gal(b1-4)GlcNAc
# In short: as §1
binder,measurement,setting,value
"AAA (Anguilla anguilla), Q7SIC1 (protein) VIPEGYTQENVAVRGKATQSAQLRGEHAANSEASNAIDGNRDSNFYHGSCTHSSGQANPWWRVDLLQVYTITSVTITNRGDCCGERISGAEINIGQHLASNGVNNPECSVIGSMATGETKTFHCPAPMIGRYVVTYLPTSESLHLCEVEVNVDKPAAA",glycan array binding signal (z-score),[1],1.96
same,glycan array binding signal (z-score),[2],2.29
same,glycan array binding signal (z-score),[3],-0.274
same,glycan array binding signal (z-score),[4],0.944
same,glycan array binding signal (z-score),[5],-0.298
same,glycan array binding signal (z-score),GlcNAc(b1-4)GlcNAc,2.2
same,glycan array binding signal (z-score),[6],5.55
same,glycan array binding signal (z-score),[7],7.88
same,glycan array binding signal (z-score),[8],6.77
same,glycan array binding signal (z-score),[9],-0.106
same,glycan array binding signal (z-score),[10],-0.023
same,glycan array binding signal (z-score),[11],0.003
same,glycan array binding signal (z-score),[12],-0.086
same,glycan array binding signal (z-score),[13],-0.098
same,glycan array binding signal (z-score),[14],-0.179
same,glycan array binding signal (z-score),[15],-0.183
same,glycan array binding signal (z-score),[16],-0.202
same,glycan array binding signal (z-score),[17],2.46
same,glycan array binding signal (z-score),[18],-0.102

# Reference: the supplement of paper PMC8728848
